Screening results as filed in PubChem BioAssay.
ATXN2 expr inh = inhibitors of ATXN2 expression; AID 1745845; Potency, µM (doses to about 57 µM), most hits filed as inhibitors; HEK-293 ATXN2-luciferase reporter, luminescence, 24 h; hit rate 0.72% among 360,000; further: nearly all actives have a fitted effect of over 55% in size
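ATXN2-luciferase reporter cells (luciferase flanked by upstream and downstream ATXN2 gene portions) were treated 24 h at 37 °C with compounds at up to 57 uM. SteadyGlo luminescence gave expression; GF-AFC fluorescence gave viability.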
KB-V1 MDR tox = kills drug-selected multidrug resistant KB-V1 cells; AID 1347076; Potency, µM (highest dose often 46.1 µM), usual class: cytotoxic; hit rate 3.4% among 400,000; KB-V1 MDR cells viability, CellTiter-Glo, 72 h; further: nearly all actives have a fitted effect of over 60% in size
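Drug-selected KB-V1 cells, grown in DMEM lacking phenol red with 10% FBS, receive compound titrations; after three days at 37 degrees C, surviving cell ATP is quantified by CellTiter-Glo luminescence and responses normalized and curve-fitted.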
KB-3-1 cytotox = kills parental KB-3-1 adenocarcinoma cells. KB-3-1 viability, CellTiter-Glo ATP luminescence, 72 h. Potency, µM (series often up to 46.1 µM), hits mostly cytotoxic. AID 1347075. hit rate 1.4% among 400,000; further: nearly all actives have a fitted effect of over 60% in size
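Cells are dispensed, compounds pinned in, plates held at 37 °C for 72 h, then CellTiter-Glo is added and luminescence read after 10 minutes. Cell line: parental KB-3-1 in phenol-red-free DMEM, 10% FBS.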
HT1080 IDH1KD tx = HT-1080 IDH1 knockdown cell toxicity (counter line); HT-1080 IDH1 knockdown viability, ATP luminescence, 48 h; hit rate 2% among 360,000; Potency, µM (highest dose often 46.1 µM), hits mostly cytotoxic
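Using the IDH1-knockdown HT-1080 line run in the same batch and compound series as the NT line, viability after 48 h at 37 °C was determined by CellTiter-Glo luminescence and expressed as % activity.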
HT1080NT lethal = kills 2HG-producing HT-1080-NT fibrosarcoma cells; HT-1080-NT fibrosarcoma viability, CellTiter-Glo ATP luminescence, 48 h; Potency, µM (titrated, usually from 46.1 µM), most hits filed as cytotoxic; hit rate 1.6% among 360,000; AID 686970;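 further: NT is the 2HG producing partner of a matched IDH1 knockdown line; nearly all actives have a fitted effect of over 55% in size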
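HT-1080-NT fibrosarcoma cells (2HG-overproducing), 750 cells/well in RPMI with 5% FBS, dosed after 2 h and incubated 48 h at 37C. CellTiter-Glo luminescence normalized to DMSO and no-cell wells; concentration-response curves fitted and classed.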
S2 tox = reduces viability in counter-screen for ATXN expression inhibitors. AID 651635. S2 cells (HEK-293 line with an ATXN2-luciferase reporter) viability, CellTiter-Fluor protease fluorescence, 24 h. hit rate 0.49% among 400,000. Potency, µM (titrated, usually from 56.7 µM), hits mostly cytotoxic; further: nearly all actives have a fitted effect of over 40% in size
Each line names hits and unclear results; the compound was inactive in the other large screens. Only some compounds are listed: those with a hit (about 6.2% of all), similar ones and a draw of the others. The call rests on the fitted dose curve; in most records, active means well fitted curve in the direction sought with a large enough effect; inconclusive means small, poorly fitted or top-dose-only effect, or another doubt; inactive means no such curve, though single readings can be large; an effect the other way counts as inactive or inconclusive.

N/C(Cc1cccc2ccccc12)=N\OC(=O)c1ccccc1F	none (no result: KB-V1 MDR tox, KB-3-1 cytotox)
COc1ccc(S(=O)(=O)NCc2ccc(C(=O)NCc3ccccc3)cc2)cc1	none (no result: HT1080 IDH1KD tx, HT1080NT lethal)
CCOC(=O)c1sc(NC(=O)c2nc3ncccn3n2)c(C(=O)OC(C)C)c1C	none (no result: HT1080 IDH1KD tx, HT1080NT lethal)
N#Cc1ccc(/C=C2/C=Cc3ccccc32)cc1	none (no result: ATXN2 expr inh, HT1080 IDH1KD tx, HT1080NT lethal, S2 tox)
Cc1ccc(-c2nnn(CC(=O)Nc3ccc(S(=O)(=O)N4CCC(C)CC4)cc3)n2)cc1	KB-V1 MDR tox inconclusive, HT1080 IDH1KD tx 11.6µM, HT1080NT lethal 23.1µM
CCC(=O)Oc1ccc2c(=O)c(-c3ccc4ccccc4n3)c(CC)oc2c1C	KB-V1 MDR tox 13µM, HT1080 IDH1KD tx inconclusive
CC1=C(C(=O)OCc2ccccc2)C(/C=C/c2ccccc2)NC(=S)N1 (centres undefined)	ATXN2 expr inh inconclusive, KB-V1 MDR tox inconclusive, HT1080 IDH1KD tx inconclusive
CC(=O)Nc1cccc(-c2csc(C(C)(O)c3cccc(F)c3)n2)c1 (centres undefined)	none
C[n+]1ccccc1N1CCN(c2ccccc2Cl)CC1	KB-3-1 cytotox 21µM
Cc1cccc(N2CCN(C(=O)c3ccc(Cl)c(S(=O)(=O)NCc4ccco4)c3)CC2)c1C	ATXN2 expr inh inconclusive, KB-V1 MDR tox 13µM, KB-3-1 cytotox 13µM, HT1080 IDH1KD tx 16µM, HT1080NT lethal inconclusive, S2 tox inconclusive
O=c1c2ccccc2nc(-c2ccccc2)n1Cc1ccco1	KB-V1 MDR tox 12µM
CCOC(=O)CC(=O)CSc1nc2ccccc2c(=O)n1CCc1ccc(S(N)(=O)=O)cc1	S2 tox inconclusive (no result: HT1080 IDH1KD tx, HT1080NT lethal)
CCOC(=O)c1cccc(NC(=O)C(C)n2nc(C)c3c(C)n(-c4ccccc4)nc3c2=O)c1 (centres undefined)	none (no result: HT1080 IDH1KD tx, HT1080NT lethal)
CCOc1cccc2sc(N(CCCN(C)C)C(=O)c3ccc(S(=O)(=O)N(CC)Cc4ccccc4)cc3)nc12	ATXN2 expr inh inconclusive, KB-V1 MDR tox 10.3µM, KB-3-1 cytotox inconclusive, HT1080 IDH1KD tx 23.1µM, HT1080NT lethal inconclusive, S2 tox inconclusive
CC(=O)N1CCN(C(=O)CSc2ncnc3sc(C)c(C)c23)CC1	KB-V1 MDR tox 14.6µM, KB-3-1 cytotox inconclusive
COc1ccc(OC)c(/C=C/C(=O)Nc2ccc(C(=O)OCCC(C)C)cc2)c1	none (no result: HT1080 IDH1KD tx, HT1080NT lethal, S2 tox)
Cc1ccc(CNC(=O)c2c3c(nc4ccccc24)C(=O)N(C2CCCCC2)C3)cc1	none (no result: ATXN2 expr inh, HT1080 IDH1KD tx, HT1080NT lethal, S2 tox)
CCCCc1ccc(NC(=O)COC(=O)c2ccccc2OCC(=O)Nc2ccc(Br)cc2)cc1	KB-3-1 cytotox inconclusive (no result: ATXN2 expr inh, HT1080 IDH1KD tx, HT1080NT lethal, S2 tox)
Clc1ccc(-c2c[n+](Cc3cccc(Cl)c3)c3n2CCC3)cc1	KB-3-1 cytotox 6.5µM, HT1080 IDH1KD tx inconclusive
COc1ccc(C(CCNC(C)c2ccccc2)c2ccc(F)cc2)cc1 (centres undefined)	ATXN2 expr inh 28.2µM, KB-V1 MDR tox 11.6µM, KB-3-1 cytotox inconclusive, HT1080 IDH1KD tx 18.4µM, HT1080NT lethal inconclusive, S2 tox inconclusive
O=C1CC(c2cccc(Cl)c2)CC(O)=C1C=NC1CCCC1 (centres undefined)	KB-V1 MDR tox 21µM
Cc1cc(C)n(-c2nc(SCCN3CCOCC3)c3c4c(sc3n2)CCCC4)n1	KB-3-1 cytotox inconclusive
CCOc1ccc(S(=O)(=O)N2CCN(c3nc(-c4ccccc4)nc4ccccc34)CC2)cc1	none (no result: ATXN2 expr inh, KB-V1 MDR tox, KB-3-1 cytotox, S2 tox)
CCN(CC(=O)Nc1c(C(=O)OC)[nH]c2ccc(C)cc12)c1ccc2c(c1)OCO2	KB-V1 MDR tox 7.31µM, S2 tox inconclusive
Cc1ccc(C)c(N2CCN(C(=O)c3ccc(-c4nc(COc5ccccc5)c(C)o4)cc3)CC2)c1	none (no result: HT1080 IDH1KD tx, HT1080NT lethal)
COC(=O)c1ccccc1S(=O)(=O)N(Cc1cc2ccc(OC)cc2[nH]c1=O)CC1CCCO1 (centres undefined)	KB-V1 MDR tox 14.6µM
COC(=O)c1[nH]c2ccc(Br)cc2c1NC(=O)CN1CCN(C2CCCCC2)CC1	ATXN2 expr inh 17.8µM, KB-V1 MDR tox inconclusive, KB-3-1 cytotox inconclusive, HT1080 IDH1KD tx 18.4µM, HT1080NT lethal 23.1µM, S2 tox 35.5µM
Cc1ccc(-n2ncc3c(N4CCN(Cc5ccccc5)CC4)ncnc32)cc1Cl	none (no result: HT1080 IDH1KD tx, HT1080NT lethal)
